Assay results published in publication doi:10.1101/2024.03.05.583629.

These sequences were tested against pT7_6His-AlfaTag-HOXD13 (human, UniProt P35453 263-343) (assay: PADIT-seq). Settings: dsDNA, one strand shown.
Sequence of pT7_6His-AlfaTag-HOXD13 (P35453 263-343): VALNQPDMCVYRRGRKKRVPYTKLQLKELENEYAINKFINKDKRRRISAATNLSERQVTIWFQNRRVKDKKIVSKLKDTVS

Question: “CTCGAGGATATCAAGATCTGGCCTCGGCCTTTTAAGAGGAACCTCTAGCTAGCCGACTCACTATAGGGATAATCGCCCTGAGCAAAGACC” was tested. Which binding signal did it give?
Answer: Its binding signal is 2.52 ± 0.0827 log2FC.

Question: Which binding signal does the source give for “CTCGAGGATATCAAGATCTGGCCTCGGCATTTTAACCGGAACCTCTAGCTAGCCGACTCACTATAGGGATAATCGCCCTGAGCAAAGACC” here?
Answer: The binding signal was 1.17 ± 0.0785 log2FC.

Question: With “CTCGAGGATATCAAGATCTGGCCTCGGCCGACTAAAAGGAACCTCTAGCTAGCCGACTCACTATAGGGATAATCGCCCTGAGCAAAGACC” as the sequence, how does the binding signal read?
Answer: Its binding signal is -0.753 ± 0.121 log2FC.

Question: “CTCGAGGATATCAAGATCTGGCCTCGGCTTTTTAACGGGAACCTCTAGCTAGCCGACTCACTATAGGGATAATCGCCCTGAGCAAAGACC” was tested. Which binding signal did it give?
Answer: Its binding signal is 1.89 ± 0.0968 log2FC.

Question: “CTCGAGGATATCAAGATCTGGCCTCGGCGCGCGCGCGGGAACCTCTAGCTAGCCGACTCACTATAGGGATAATCGCCCTGAGCAAAGACC” was tested. Which binding signal did it give?
Answer: The binding signal was -1.01 ± 0.148 log2FC.

Question: With “CTCGAGGATATCAAGATCTGGCCTCGGCATGGTAAAAGGAACCTCTAGCTAGCCGACTCACTATAGGGATAATCGCCCTGAGCAAAGACC” as the sequence, how does the binding signal read?
Answer: The binding signal was 1.03 ± 0.0704 log2FC.

Question: With “CTCGAGGATATCAAGATCTGGCCTCGGCCGATTAAAAGGAACCTCTAGCTAGCCGACTCACTATAGGGATAATCGCCCTGAGCAAAGACC” as the sequence, how does the binding signal read?
Answer: Its binding signal is 1.2 ± 0.104 log2FC.

Question: For “CTCGAGGATATCAAGATCTGGCCTCGGCGCGCTCGCGGGAACCTCTAGCTAGCCGACTCACTATAGGGATAATCGCCCTGAGCAAAGACC”, which binding signal is on record?
Answer: Its binding signal is -1.06 ± 0.163 log2FC.

Question: Which binding signal does the source give for “CTCGAGGATATCAAGATCTGGCCTCGGCTTTTTAATGGGAACCTCTAGCTAGCCGACTCACTATAGGGATAATCGCCCTGAGCAAAGACC” here?
Answer: Its binding signal is 2.57 ± 0.0871 log2FC.

Question: For “CTCGAGGATATCAAGATCTGGCCTCGGCATTTTATCGGGAACCTCTAGCTAGCCGACTCACTATAGGGATAATCGCCCTGAGCAAAGACC”, which binding signal is on record?
Answer: Its binding signal is 1.85 ± 0.0758 log2FC.

Question: Which binding signal does the source give for “CTCGAGGATATCAAGATCTGGCCTCGGCCTTTTAAATGGAACCTCTAGCTAGCCGACTCACTATAGGGATAATCGCCCTGAGCAAAGACC” here?
Answer: Its binding signal is 2.36 ± 0.0747 log2FC.

Question: With “CTCGAGGATATCAAGATCTGGCCTCGGCCTTTTATTAGGAACCTCTAGCTAGCCGACTCACTATAGGGATAATCGCCCTGAGCAAAGACC” as the sequence, how does the binding signal read?
Answer: The binding signal was 3.32 ± 0.0849 log2FC.

Question: With “CTCGAGGATATCAAGATCTGGCCTCGGCCATGTAAAAGGAACCTCTAGCTAGCCGACTCACTATAGGGATAATCGCCCTGAGCAAAGACC” as the sequence, how does the binding signal read?
Answer: The binding signal was 1.41 ± 0.0975 log2FC.

Question: For “CTCGAGGATATCAAGATCTGGCCTCGGCCCGCCACGCGGAACCTCTAGCTAGCCGACTCACTATAGGGATAATCGCCCTGAGCAAAGACC”, which binding signal is on record?
Answer: Its binding signal is -1.05 ± 0.125 log2FC.

Question: How did the binding signal turn out when “CTCGAGGATATCAAGATCTGGCCTCGGCTTTTTATCCGGAACCTCTAGCTAGCCGACTCACTATAGGGATAATCGCCCTGAGCAAAGACC” was run?
Answer: The binding signal was 1.15 ± 0.0852 log2FC.

Question: “CTCGAGGATATCAAGATCTGGCCTCGGCCTTTTATGAGGAACCTCTAGCTAGCCGACTCACTATAGGGATAATCGCCCTGAGCAAAGACC” was tested. Which binding signal did it give?
Answer: Its binding signal is 3.45 ± 0.0923 log2FC.

Question: Which binding signal does the source give for “CTCGAGGATATCAAGATCTGGCCTCGGCGTTTTATTCGGAACCTCTAGCTAGCCGACTCACTATAGGGATAATCGCCCTGAGCAAAGACC” here?
Answer: Its binding signal is 1.73 ± 0.0989 log2FC.

Question: With “CTCGAGGATATCAAGATCTGGCCTCGGCGTTCTAAAAGGAACCTCTAGCTAGCCGACTCACTATAGGGATAATCGCCCTGAGCAAAGACC” as the sequence, how does the binding signal read?
Answer: The binding signal was -0.197 ± 0.0802 log2FC.

Question: Which binding signal does the source give for “CTCGAGGATATCAAGATCTGGCCTCGGCCTTTTACTTGGAACCTCTAGCTAGCCGACTCACTATAGGGATAATCGCCCTGAGCAAAGACC” here?
Answer: Its binding signal is 0.95 ± 0.0821 log2FC.

Question: For “CTCGAGGATATCAAGATCTGGCCTCGGCCTTTTATCAGGAACCTCTAGCTAGCCGACTCACTATAGGGATAATCGCCCTGAGCAAAGACC”, which binding signal is on record?
Answer: Its binding signal is 2.19 ± 0.0738 log2FC.

Question: “CTCGAGGATATCAAGATCTGGCCTCGGCGTTTTAGTAGGAACCTCTAGCTAGCCGACTCACTATAGGGATAATCGCCCTGAGCAAAGACC” was tested. Which binding signal did it give?
Answer: Its binding signal is 1.61 ± 0.098 log2FC.

Question: With “CTCGAGGATATCAAGATCTGGCCTCGGCGTTTTAGCTGGAACCTCTAGCTAGCCGACTCACTATAGGGATAATCGCCCTGAGCAAAGACC” as the sequence, how does the binding signal read?
Answer: The binding signal was -0.719 ± 0.136 log2FC.

Question: How did the binding signal turn out when “CTCGAGGATATCAAGATCTGGCCTCGGCGCGTGGCCAGGAACCTCTAGCTAGCCGACTCACTATAGGGATAATCGCCCTGAGCAAAGACC” was run?
Answer: The binding signal was -1.04 ± 0.128 log2FC.

Question: Which binding signal does the source give for “CTCGAGGATATCAAGATCTGGCCTCGGCGCGATGGCGGGAACCTCTAGCTAGCCGACTCACTATAGGGATAATCGCCCTGAGCAAAGACC” here?
Answer: Its binding signal is -0.944 ± 0.133 log2FC.

Question: “CTCGAGGATATCAAGATCTGGCCTCGGCTTTTTATATGGAACCTCTAGCTAGCCGACTCACTATAGGGATAATCGCCCTGAGCAAAGACC” was tested. Which binding signal did it give?
Answer: Its binding signal is 3.25 ± 0.0873 log2FC.

Question: “CTCGAGGATATCAAGATCTGGCCTCGGCATTTTATTAGGAACCTCTAGCTAGCCGACTCACTATAGGGATAATCGCCCTGAGCAAAGACC” was tested. Which binding signal did it give?
Answer: Its binding signal is 3.28 ± 0.0692 log2FC.

Question: How did the binding signal turn out when “CTCGAGGATATCAAGATCTGGCCTCGGCGTTTTATGTGGAACCTCTAGCTAGCCGACTCACTATAGGGATAATCGCCCTGAGCAAAGACC” was run?
Answer: Its binding signal is 2.96 ± 0.0773 log2FC.

Question: For “CTCGAGGATATCAAGATCTGGCCTCGGCGTTTTAAGAGGAACCTCTAGCTAGCCGACTCACTATAGGGATAATCGCCCTGAGCAAAGACC”, which binding signal is on record?
Answer: The binding signal was 2.61 ± 0.088 log2FC.

Question: “CTCGAGGATATCAAGATCTGGCCTCGGCGTAATAAAAGGAACCTCTAGCTAGCCGACTCACTATAGGGATAATCGCCCTGAGCAAAGACC” was tested. Which binding signal did it give?
Answer: The binding signal was 2.86 ± 0.0699 log2FC.

Question: “CTCGAGGATATCAAGATCTGGCCTCGGCCTTTTAAAGGGAACCTCTAGCTAGCCGACTCACTATAGGGATAATCGCCCTGAGCAAAGACC” was tested. Which binding signal did it give?
Answer: The binding signal was 2.37 ± 0.0692 log2FC.

Question: For “CTCGAGGATATCAAGATCTGGCCTCGGCCTGGTAAAAGGAACCTCTAGCTAGCCGACTCACTATAGGGATAATCGCCCTGAGCAAAGACC”, which binding signal is on record?
Answer: The binding signal was 0.442 ± 0.0982 log2FC.

Question: “CTCGAGGATATCAAGATCTGGCCTCGGCATTTTATTTGGAACCTCTAGCTAGCCGACTCACTATAGGGATAATCGCCCTGAGCAAAGACC” was tested. Which binding signal did it give?
Answer: Its binding signal is 2.85 ± 0.07 log2FC.

Question: Which binding signal does the source give for “CTCGAGGATATCAAGATCTGGCCTCGGCGTTTTAGAGGGAACCTCTAGCTAGCCGACTCACTATAGGGATAATCGCCCTGAGCAAAGACC” here?
Answer: Its binding signal is 1.24 ± 0.114 log2FC.

Question: Which binding signal does the source give for “CTCGAGGATATCAAGATCTGGCCTCGGCCTTTTAGAAGGAACCTCTAGCTAGCCGACTCACTATAGGGATAATCGCCCTGAGCAAAGACC” here?
Answer: Its binding signal is 0.357 ± 0.088 log2FC.

Question: Which binding signal does the source give for “CTCGAGGATATCAAGATCTGGCCTCGGCGCGTGGAGCGGAACCTCTAGCTAGCCGACTCACTATAGGGATAATCGCCCTGAGCAAAGACC” here?
Answer: Its binding signal is -0.893 ± 0.118 log2FC.

Question: With “CTCGAGGATATCAAGATCTGGCCTCGGCTTGCTAAAAGGAACCTCTAGCTAGCCGACTCACTATAGGGATAATCGCCCTGAGCAAAGACC” as the sequence, how does the binding signal read?
Answer: The binding signal was -0.271 ± 0.11 log2FC.

Question: With “CTCGAGGATATCAAGATCTGGCCTCGGCCTTTTAGGGGGAACCTCTAGCTAGCCGACTCACTATAGGGATAATCGCCCTGAGCAAAGACC” as the sequence, how does the binding signal read?
Answer: Its binding signal is 1.1 ± 0.083 log2FC.

Question: Which binding signal does the source give for “CTCGAGGATATCAAGATCTGGCCTCGGCGTCCTAAAAGGAACCTCTAGCTAGCCGACTCACTATAGGGATAATCGCCCTGAGCAAAGACC” here?
Answer: Its binding signal is 0.117 ± 0.0783 log2FC.

Question: Which binding signal does the source give for “CTCGAGGATATCAAGATCTGGCCTCGGCTATCCACGCGGAACCTCTAGCTAGCCGACTCACTATAGGGATAATCGCCCTGAGCAAAGACC” here?
Answer: Its binding signal is -1.03 ± 0.113 log2FC.
